Source: PubChem BioAssay (NCATS)
Inconclusive results are not listed. Active and inactive are the calls of the source. Calls follow the shape of the dose curve; as a rule, active = well fitted cell-killing curve with a large enough effect; inconclusive = small, poorly fitted or top-dose-only effect; inactive = no such curve, though single readings can be large or run the other way.

experiment: qHTS of pediatric cancer cell lines to identify multiple opportunities for drug repurposing: Primary screen for SK-N-MC cells (AID 1347093); conditions: SK-N-MC viability, CellTiter-Glo luminescence, 48 h; series mostly up to 46 µM
Excerpt: Drug repurposing or repositioning has been offered as a strategy for drug development in oncology programs. This approach has special potential for childhood cancers and other rare or orphan diseases, where the expected return on new drug development has been a disincentive to pharmaceuticals.
In this project we exploit the poly-pharmacology of drugs to discover new indications via phenotypic screening of a panel of 19 well-characterized cell lines derived from solid tumors seen in children and adolescents. The goal is to identify approved drugs with previously unrecognized anticancer properties that has the potential to reveal new mechanisms and biological processes involved in carcinogenesis or drug resistance. We employed a titration-based paradigm (quantitative high-throughput screening or qHTS), where all compounds were tested at multiple concentrations for their effect on cell viability. Concentration-response curves (CRCs) were derived directly from the primary screen, and both potency and efficacy values were used to identify compounds with robust bioactivity profiles. We screened the NIH Chemical Genomics Center (NCGC) Pharmaceutical Collection (NPC) and Mechanism Interrogation Plate (MIPE) small molecule collections of approved and investigational compounds against these cell lines; and measured metabolically active cells after 48 hours of compound treatment as a proxy for cell viability.
Assay Submitter: Nathalia J. Martinez, National Center for Advancing Translational Sciences, National Institutes of Health, Rockville, MD, USA; email: natalia.martinez@nih.gov
[1] Shen, M et al. Quantitative high-throughput phenotypic screening of pediatric cancer cell lines identifies multiple opportunities for drug repurposing. Oncotarget 2017 Dec 19;9(4):4758-4772. PMID 29435139.
The cells were obtained from University of North Carolina (UNC), Pediatric Preclinical Testing Program (PPT), and Coriell Institute (CI).
qHTS cell viability assay:
Cells were assayed in growth media at a density of 500-1,000 cells/well. Five microliters of cells were dispensed into 1,536-well, white, solid-bottom, TC-treated plates (Greiner Bio One) using a multidrop dispenser and incubated at 37 degrees C, 5% CO2, under a humidified atmosphere for 5 hours. Twenty-three nanoliters of compounds and controls (neutral control DMSO or positive control bortezomib at final concentration of 2.3 µM) were subsequently transferred by Kalypsys pintool. For primary screens, the MIPE collection was tested at 11-point dilutions (final concentrations range from 0.78 nM to 46 µM) and the NPC collection at 8-point dilutions (final concentrations range from 0.59nM to 46 µM). Compounds tested in follow-up screens were assayed at 11-point dilutions. Cells were incubated for 48 hours, followed by addition of 3 uL of CellTiter-Glo (Promega). After a 15 min incubation at room temperature, samples were analyzed for luminescence intensity using a ViewLux High-throughput CCD imager equipped with clear filters.
Potency is read from the fitted curve at half-maximal effect.

Structure (SMILES)	Potency
CCC=CC[C@H]1C(=O)CC[C@@H]1CC(=O)OC	inactive
O=C(O)CCC=CCC[C@@H]1[C@H](N2CCCCC2)[C@@H](O)C[C@@H]1OCc1ccc(-c2ccccc2)cc1	26.4 µM (active)
O=[N+]([O-])c1ccc(Nc2ccccc2-c2ccccc2)c2nonc12	29.6 µM (active)
CN1N=C(N)c2cn([C@@H]3O[C@H](COP(=O)(O)O)[C@@H](O)[C@@H]3O)c3ncnc1c23	0.0042 µM (active)
Cc1ccc(S(=O)(=O)OCC(=O)Nc2ccc(C(=O)O)c(O)c2)cc1	9.35 µM (active)
COc1cc(F)c(C(C)C)cc1-c1ccc(C(F)(F)F)cc1CN1C(=O)O[C@H](c2cc(C(F)(F)F)cc(C(F)(F)F)c2)[C@@H]1C	inactive
CN[C@@H]1[C@@H](O)[C@@H](O[C@@H]2[C@@H](O)[C@H](O[C@H]3O[C@H](CN)[C@@H](O)[C@H](O)[C@@H]3O)[C@@H](N)C[C@@H]2NC(=O)[C@@H](O)CN)OC[C@]1(C)O	inactive
O=C(CC12CC3CC(CC(C3)C1)C2)Nc1cccc2nc(NCCNCCO)ccc12	1.87 µM (active)
CC(NCCc1ccc(O)cc1)C(O)c1ccc(O)cc1 (stereo not given)	inactive
CC[C@@H]([C@H](C)O)n1ncn(-c2ccc(N3CCN(c4ccc(OCC5CO[C@@](Cn6cncn6)(c6ccc(F)cc6F)C5)cc4)CC3)cc2)c1=O (stereo not given in full)	16.6 µM (active)
Clc1ccc(C2(c3ccc(-c4cn[nH]c4)cc3)CCNCC2)cc1	6.62 µM (active)
O=C1C(c2c(O)[nH]c3ccccc23)=Nc2ccccc21	0.118 µM (active)
Cc1cc2c(cc1C1(c3ccc(C(=O)O)cn3)CC1)C(C)(C)CCC2(C)C	inactive
COc1ccc(-c2nc3ccc(C4=NNC(=O)CC4C)cc3[nH]2)cc1 (stereo not given)	21.1 µM (active)
N#CC(c1ccc(Cl)cc1)c1c(Cl)cc(-n2ncc(=O)[nH]c2=O)cc1Cl (stereo not given)	9.35 µM (active)
C[C@@]1(c2cc(-c3cncnc3)c(F)cc2F)CCSC(N)=N1	2.96 µM (active)
O=C(O)c1ccc(O)c2ncc(N3CCOCC3)cc12	18.7 µM (active)
Cc1cc(CS(=O)(=O)c2ccccc2)cc(OCc2ccc(CN3CCC[C@H]3CO)cc2)c1	2.64 µM (active)
CN(C)c1ccccc1CN1CCCN(Cc2ccccc2N(C)C)C1c1ccncc1	26.4 µM (active)
CN1C(=O)C(Cc2c[nH]c3ccccc23)NC1=S (stereo not given)	inactive

Structure (SMILES)	Potency
C[C@@H]1O[C@@H](O[C@H]2CC[C@@]3(C)[C@H](CC[C@@H]4[C@H]3C[C@@H](O)[C@]3(C)[C@@H](C5=CC(=O)OC5)CC[C@]43O)C2)C[C@H](O)[C@@H]1O[C@H]1C[C@H](O)[C@H](O[C@H]2C[C@H](O)[C@@H](O)[C@@H](C)O2)[C@H](C)O1 (stereo in doubt)	0.108 µM (active)
COc1cccc(OC)c1-c1cc(C(=O)NC2(C(=O)O)C3CC4CC(C3)CC2C4)nn1-c1ccnc2cc(Cl)ccc12 (stereo not given)	18.7 µM (active)
CC[C@H]1OC(=O)[C@H](C)[C@@H](O[C@H]2C[C@@](C)(OC)[C@@H](O)[C@H](C)O2)[C@H](C)[C@@H](O[C@@H]2O[C@H](C)C[C@H](N(C)C)[C@H]2O)[C@](C)(O)C[C@H](C)C(=NOCOCCOC)[C@H](C)[C@@H](O)[C@]1(C)O	16.6 µM (active)
Cc1ccc(NC(=O)c2cccc(N(C)C)c2)cc1NC(=O)c1ccc(O)cc1	0.187 µM (active)
CCCCC(C)(C)[C@H](O)C=C[C@H]1[C@H](O)CC(=O)[C@H]1CC=CCCCC(=O)O	20.9 µM (active)
CC(O)=C(C#N)C(=O)Nc1ccc(C(F)(F)F)cc1	4.69 µM (active)
CCCCn1c(=O)n(Cc2ccccc2F)c(=O)c2[nH]c(Cc3ccc(NC(C)=O)cc3)nc21	10.5 µM (active)
CC(=O)NCCC(=O)N[C@@H](CCC(N)=O)C(=O)N[C@@H](CO)C(=O)N[C@@H](CCC(N)=O)C(=O)N[C@@H](CCC(N)=O)C(=O)N[C@H](C(=O)N[C@@H](Cc1ccccc1)C(=O)N[C@]1(C)CCCCCCC=CCCC[C@@](C)(C(=O)N[C@@H](CCC(N)=O)C(=O)N[C@@H](CC(N)=O)C(N)=O)NC(=O)[C@H](CC(C)C)NC(=O)[C@H](CC(C)C)NC(=O)[C@@H](CCCNC(=N)N)NC(=O)[C@H](Cc2c[nH]c3ccccc23)NC(=O)[C@H](CC(C)C)NC(=O)[C@H](CC(N)=O)NC1=O)[C@H](C)O	inactive
CCCCc1ccc(NS(=O)(=O)c2ccc(C)c(C(=O)N3CCN(c4cccc(C)c4C)CC3)c2)cc1	23.5 µM (active)
CC(C)n1c(C=C[C@H](O)C[C@H](O)CC(=O)O)c(-c2ccc(F)cc2)c2ccccc21	11.8 µM (active)
CN(C)c1nc(Cc2ccc(NC(=O)c3ccc(C(F)(F)F)cc3)cc2)nc(N(C)C)c1CC(=O)O	inactive
Cc1nc(NC(=O)N2CCC[C@@H]2C(N)=O)sc1-c1csc(C(C)(C)C)n1	0.235 µM (active)
CN1CCN(c2ncc(-c3cc(Cl)cc(Cl)c3Cl)c(N)n2)CC1	10.5 µM (active)
C[C@@H]1[C@H](O)[C@@H](C)C=CC=CC=CC=CC=CC=CC=C[C@H](O[C@@H]2O[C@H](C)[C@H](O)[C@H](N)[C@@H]2O)C[C@@H]2O[C@](O)(C[C@@H](O)C[C@@H](O)[C@H](O)CC[C@@H](O)C[C@@H](O)CC(=O)O[C@H]1C)C[C@H](O)[C@@H]2C(=O)O	0.118 µM (active)
Cc1cc(C(C)Nc2ccccc2)c2nc(N3CCOCC3)cc(=O)n2c1 (stereo not given)	0.132 µM (active)
CCC[C@H](Nc1nc(-c2ccc(NC(=O)NCC)c(OC)c2)ncc1C)c1cccnc1	0.0118 µM (active)
CC(C)(F)C[C@H](N[C@@H](c1ccc(-c2ccc(S(C)(=O)=O)cc2)cc1)C(F)(F)F)C(=O)NC1(C#N)CC1	inactive
Nc1ncnc2c1ncn2[C@@H]1O[C@H](CO)[C@@H](O)[C@@H]1O	0.833 µM (active)
CNC(=O)c1ccc2c(C(=Nc3cccc(CN(C)C)c3)c3ccccc3)c(O)[nH]c2c1	23.5 µM (active)
CC1C(=O)OC2C(O)C34C5CC(C(C)(C)C)C36C(OC(=O)C6O)OC4(C(=O)O5)C12O (stereo not given)	29.6 µM (active)
